Screens as filed in PubChem.
SMN2 splice enh: qHTS Assay for Enhancers of SMN2 Splice Variant Expression; hit rate 2.8% among 210,000; Potency, µM (series often up to 46.1 µM), for the others: at the top dose activity change, positive = activation, usual class: activators; HEK293 SMN2-luciferase splicing reporter, luminescence, 30-36 h; AID 1458, 2008; also: % of control where 0% means no effect; nearly all actives have a fitted effect of over 55% in size
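HEK293 cells carry an SMN2 minigene-luciferase reporter in which exon 7 inclusion puts luciferase in frame. Cells were seeded at 2000 cells/well, attached for 10-12 hours, then exposed to compounds for 30-36 hours at 37C before ONE-Glo luminescence.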
Rab9 prom act: qHTS Assay for Rab9 Promoter Activators; hit rate 2.8% among 320,000; Potency, µM (top dose mostly 9.22 µM), without a hit: at the highest dose activation, negative = inhibition, most hits filed as activators; Huh7 Rab9 promoter-luciferase reporter, luminescence, 24 h; also: % of control where 0% means no effect; nearly all actives have a fitted effect of over 60% in size
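Cells were plated at 1500 per well in reduced-serum medium with 10% FBS and left 2 h. Compound in DMSO was then added for 24 h at 37 °C. Reporter signal was read by luminescence after 10 min with luciferase detection reagent.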
ELG1 genotoxic: qHTS screen for small molecules that induce genotoxicity in human embryonic kidney (HEK293T) cells expressing luciferase-tagged ELG1. AID 504466, 2011. Potency, µM (highest dose often 46 µM), for the others: top-dose activity change, positive = activation, hits mostly activators. hit rate 1.3% among 330,000. HEK293T ELG1-luciferase reporter, luminescence, 16 h; also: % of control where 0% means no effect; nearly all actives have a fitted effect of over 60% in size
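Step 1: seed 2,000 HEK293T ELG1-luciferase cells per well. Step 2: add compound or DMSO, incubate 16 hr at 37 °C. Step 3: ONE-Glo, 30 min at room temperature, read luminescence.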
ELG1 DNA repair: qHTS screen for small molecules that inhibit ELG1-dependent DNA repair in human embryonic kidney (HEK293T) cells expressing luciferase-tagged ELG1. hit rate 2.3% among 330,000. Potency, µM (doses to about 46.1 µM), for the others: at the highest dose activity change, negative = inhibition, most hits filed as inhibitors. HEK293T ELG1-luciferase reporter, luminescence, 16 h; DNA damage induced by 5-fluorouridine. AID 504467, 2011; also: % is scaled to controls: 0 for no effect and ±100 for the full control effect; nearly all actives have a fitted effect of over 55% in size
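Luminescence from the luciferase reporter, measured 30 min after ONE-Glo reagent at room temperature, was the read-out. Beforehand, 2,000 cells per well were exposed for 16 hr at 37 °C to 5-fluorouridine together with compound or vehicle.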
FLuc modulator: qHTS profiling assay for firefly luciferase inhibitor/activator using purifed enzyme and Km concentrations of substrates (counterscreen for miR-21 project); Luciferin 4-monooxygenase (Photinus pyralis), P08659; purified FLuc, Km substrates, luminescence inhibition; Potency, µM (top dose mostly 57.5 µM), without a hit: at the top dose activity change, negative = inhibition, actives largely listed as inhibitors; hit rate 6.9% among 360,000; AID 588342, 2011;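 also: plate controls were vehicle for no effect and reference inhibitor for full effect; nearly all actives have a fitted effect of over 55% in size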
Target sequence (P08659 whole entry, looked up): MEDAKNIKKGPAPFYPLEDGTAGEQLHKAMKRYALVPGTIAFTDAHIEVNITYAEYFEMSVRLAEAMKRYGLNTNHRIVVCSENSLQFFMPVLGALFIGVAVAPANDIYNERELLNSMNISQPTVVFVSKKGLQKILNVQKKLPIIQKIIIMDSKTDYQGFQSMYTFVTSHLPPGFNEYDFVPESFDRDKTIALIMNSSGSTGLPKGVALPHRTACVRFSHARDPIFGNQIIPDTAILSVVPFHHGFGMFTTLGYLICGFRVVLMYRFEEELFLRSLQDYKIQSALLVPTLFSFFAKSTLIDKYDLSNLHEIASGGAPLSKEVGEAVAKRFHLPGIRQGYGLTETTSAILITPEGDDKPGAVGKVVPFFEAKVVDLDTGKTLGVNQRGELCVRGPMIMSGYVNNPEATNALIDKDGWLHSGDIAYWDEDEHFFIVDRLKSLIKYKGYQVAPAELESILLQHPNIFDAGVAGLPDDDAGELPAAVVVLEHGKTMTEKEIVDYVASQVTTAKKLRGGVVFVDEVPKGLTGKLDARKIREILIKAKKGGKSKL
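Purified P. pyralis luciferase (10nM final) with 10uM D-luciferin and 10uM ATP (Km levels) in 50mM Tris acetate pH 7.5, 10mM Mg acetate, 0.01% Tween-20, 0.05% BSA; qHTS 6-point titration, ~60 µM downward; luminescence read.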
NPC1 promoter act: qHTS Assay for NPC1 Promoter Activators; Huh7 NPC1 promoter luciferase reporter, 24 h; Potency, µM (doses to about 9.22 µM), for the others: at the top dose activation, most hits filed as activators; hit rate 2.4% among 320,000; AID 485313, 2010; also: % of control where 0% means no effect; nearly all actives have a fitted effect of over 60% in size
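Compounds in DMSO were transferred onto Huh7 NPC1-luciferase reporter cells pre-incubated 2 h; after 24 h at 37 °C, Amplite reagent was dispensed and luminescence recorded 10 min later.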
Numbers without * were called inactive; ? = inconclusive; . = not tested or not shown; [ ] = another dose, or the depositor's remark. Rows were chosen to be rich in hits. Some 9.2% of all compounds tested hit in one or more screens of this group. Calls follow the shape of the dose curve; as a rule, active = well fitted curve in the direction sought with a large enough effect; inconclusive = small, poorly fitted or top-dose-only effect, or another doubt; inactive = no such curve, though single readings can be large; an effect the other way counts as inactive or inconclusive. Potency is read from the fitted curve at half-maximal effect.

SMILES	SMN2 splice enh	Rab9 prom act	ELG1 genotoxic	ELG1 DNA repair	FLuc modulator	NPC1 promoter act
COc1ccc(-c2nc3ccccc3o2)cc1NC(=O)c1cc(Br)ccc1OC	-8%	.	.	.	1%	.
COC(=O)c1cccc(NC(=S)NCc2ccco2)c1	-6%	0%	3%	-12%	?	4%
COc1cc(NC(=O)c2cc3c(C)nc4ccccc4c3o2)cc(OC)c1OC	1%	-3%	-7%	7.3µM*	-17%	1%
Cc1cccc(-n2ncc3c(Nc4ccc(C)c(Cl)c4)ncnc32)c1	.	.	.	.	-19%	.
CCOC(=O)c1sc(-c2ccc(Br)cc2)cc1N	13µM*	2.8µM*	?	?	4.8µM*	2.2µM*
N=c1c(S(=O)(=O)c2ccc(F)cc2)cc2c(=O)n3ccccc3nc2n1CC1CCCO1 (centres undefined)	.	-2%	2%	4%	0%	-4%
CN(Cc1ccccc1)C(=O)c1ccc(NC(=O)C2CCCN(C(=O)OC(C)(C)C)C2)cc1 (centres undefined)	.	.	-9%	21µM*	.	.
Cc1c(C)c2c(c(C)c1O)CC[C@@](C)(C(=O)O)O2	-7%[20.6 µM]	.	.	.	.	.
Cc1nnc(SCC(C)C)[nH]c1=O	6%	-15%	4%	0%	5%	7%
Cc1cc2nc(/C=C/c3nc4cc(C)c(C)cc4[nH]3)[nH]c2cc1C	.	6%	0%	?	?	-3%
Cc1cccc(NC(=O)c2ccc3c(c2)OCCO3)n1	.	1.3µM*	?	?	9.5µM*	1.4µM*
COc1ccc2nc(N3CCOCC3)cc(C)c2c1	11µM*	2.8µM*	8.2µM*	?	5.4µM*	?
CCN(C(=O)Cn1nc(Cc2ccncc2)c2ccccc2c1=O)c1cccc(Cl)c1	8%	.	.	.	3%	.
Cc1cccc(NC(=O)Nc2cccs2)c1C	5%	.	.	.	?	.
C/C(CC(=O)Nc1cc(C)ccn1)=N\NC(=O)COc1cccc(C)c1	2%	-5%	10%	?	13µM*	-6%
COc1ccc2oc(C(=O)N3CCCc4ccccc43)c(C)c2c1	.	?	16%	?	19µM*	?
CCOc1cc(/C=N/NC(=S)Nc2ccccc2C(F)(F)F)ccc1OCC(=O)N1CCOCC1	-12%	-6%	-6%	12µM*	-5%	-2%
COc1ccc(OC)c(NC(=O)CN(C)S(=O)(=O)c2ccc3[nH]c4c(c3c2)CCCC4)c1	.	.	.	.	0%	.
Cc1nc(-c2cccc(NC(=O)c3cccs3)c2)cs1	12%	-4%	0%	?	24µM*	8%
CCOC(=O)c1cc(-c2ccc(N)cc2)sc1N	11µM*	2.2µM*	7.3µM*	?	15µM*	2.8µM*
O=C(CCN1C(=O)S/C(=C\c2ccc(Cl)cc2)C1=O)Nc1ccc(C(=O)O)cc1	.	30%	13%	?	15µM*	-5%
CCOC(=O)N/N=C/c1cc(C)n(-c2ccccc2)c1C	-15%[1.84 µM]	?	?	?	11µM*	24%
COc1cccc(-n2c(SCc3ccccc3C)nc3c([nH]c4ccccc43)c2=O)c1	.	.	.	.	1%	.
COc1ccc(N2CCN(c3oc(/C=C/c4cc(OC)c(OC)c(OC)c4)nc3C#N)CC2)cc1	-10%	.	.	.	-5%	.
CCOC(=O)c1sc(NC(=O)c2c(OC)cccc2OC)nc1C	2%	22%	1%	2%	4%[2.3 µM]	-3%
SMILES	SMN2 splice enh	Rab9 prom act	ELG1 genotoxic	ELG1 DNA repair	FLuc modulator	NPC1 promoter act
Cc1cc(-n2nnc3ccccc32)nc2ccccc12	0.22µM*	-3%	9%	?	-10%	2%
O=[N+]([O-])c1cccc(I)c1	-6%	.	.	.	.	.
CC(C)[C@H](NS(=O)(=O)c1ccc2c(c1)OCCO2)C(=O)OCC(=O)Nc1cc(Cl)ccc1Cl	-8%	-9%	-4%	18µM*	1%	0%
CCOC(=O)c1sc(NC(=O)Nc2ccccc2Cl)cc1C	0.71µM*	0.63µM*	?	?	0.43µM*	0.71µM*
O=C(/C=C/c1ccc(Br)cc1)c1ccc(NC(=O)c2ccco2)cc1	3%	11%	1%	?	?	1%
O=C(COC(=O)c1ccccc1)NC12CC3CC(CC(C3)C1)C2	.	0%	-1%	24%	6.7µM*	-2%
Cc1nc2ccc([N+](=O)[O-])cc2[nH]1	0%	-2%	-2%	-8%	-2%	-2%
Brc1ccc(C2=Nc3ccccc3C(c3ccncc3)=NN2)cc1	.	-1%	3%	3%	-10%	-2%
COc1ccc(/C=C2/CCc3ccccc3C2=O)cc1OC	-52%	-2%	?	?	3.4µM*	3%
COc1ccc(/C=N\NC(=O)c2cc(O)c(O)c(O)c2)cc1COc1ccc(C(=O)OCC(C)C)cc1	.	4%	?	?	24µM*	-6%
O=C(Nc1sc2c(c1C(=O)O)CCCCC2)c1cccnc1	.	28%	6%	19%	17µM*	25%
CCN(CC)c1ccc(NC(=O)Cn2cc3c(n2)CCCC3)c(C)c1	-1%	.	.	.	7%	.
O=C(CSc1nncs1)NC(=O)Nc1ccc2c(c1)OCCO2	.	3.5µM*	?	?	15µM*	?
Cc1nn(Cc2noc(C(=O)NC(C)c3ccccc3)n2)c(C)c1Br (centres undefined)	-13%	.	.	.	-7%	.
Cc1cc(N/N=C/c2cccc(Br)c2)nc2ccccc12	13µM*	?	?	?	4.8µM*	3.2µM*
Cc1cccc(-c2cc(N)n(-c3ccccc3)n2)c1	11µM*	0.79µM*	?	?	4.3µM*	1.3µM*
COc1ccc2nc(N3CCCCC3)c(C#N)cc2c1	5%	3.2µM*	?	?	3.8µM*	17%
CN(c1ccccc1)S(=O)(=O)c1nnc(NC(=O)c2cccs2)s1	.	.	.	.	1.1µM*	.
CCc1nc(Nc2ccc3c(c2)OCCO3)c2oc3ccccc3c2n1	-42%	-4%	-13%	?	27µM*	-1%
COc1ccc(NC(=O)N2CCN(C(=O)C3CCCO3)CC2)cc1 (centres undefined)	.	-3%	0%	-2%	3%	-2%
